Results filed as inconclusive are left out. Where a call stands in place of a potency, no number is given. Calls of active or inactive are those of the source. Unless noted, calls follow the shape of the dose curve; as a rule, active = well fitted curve in the direction sought with a large enough effect in the repeat runs; inconclusive = weak or mixed curves; inactive = no such curve, though single readings can be large; an effect the other way counts as inactive or inconclusive.
Assays:
[1] = qHTS assay to identify aromatase inhibitors - cell viability counter screen (AID 743084);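 also: cells stimulated with testosterone during compound exposure; nearly all actives have a fitted effect of over 55% in size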
[2] = target: Aryl hydrocarbon receptor (Homo sapiens) (UniProt P35869); assay: qHTS assay to identify small molecule that activate the aryl hydrocarbon receptor (AhR) signaling pathway (AID 743085); also: nearly all actives have a fitted effect of over 15% in size; also: potency is read from the fitted curve at half-maximal effect;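 as to activation: HG2L7.5c1 human HepG2 liver cells with stably integrated DRE-driven firefly reporter; series mostly up to about 70 µM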
Sequence of Aryl hydrocarbon receptor (Homo sapiens) (P35869 whole entry, looked up): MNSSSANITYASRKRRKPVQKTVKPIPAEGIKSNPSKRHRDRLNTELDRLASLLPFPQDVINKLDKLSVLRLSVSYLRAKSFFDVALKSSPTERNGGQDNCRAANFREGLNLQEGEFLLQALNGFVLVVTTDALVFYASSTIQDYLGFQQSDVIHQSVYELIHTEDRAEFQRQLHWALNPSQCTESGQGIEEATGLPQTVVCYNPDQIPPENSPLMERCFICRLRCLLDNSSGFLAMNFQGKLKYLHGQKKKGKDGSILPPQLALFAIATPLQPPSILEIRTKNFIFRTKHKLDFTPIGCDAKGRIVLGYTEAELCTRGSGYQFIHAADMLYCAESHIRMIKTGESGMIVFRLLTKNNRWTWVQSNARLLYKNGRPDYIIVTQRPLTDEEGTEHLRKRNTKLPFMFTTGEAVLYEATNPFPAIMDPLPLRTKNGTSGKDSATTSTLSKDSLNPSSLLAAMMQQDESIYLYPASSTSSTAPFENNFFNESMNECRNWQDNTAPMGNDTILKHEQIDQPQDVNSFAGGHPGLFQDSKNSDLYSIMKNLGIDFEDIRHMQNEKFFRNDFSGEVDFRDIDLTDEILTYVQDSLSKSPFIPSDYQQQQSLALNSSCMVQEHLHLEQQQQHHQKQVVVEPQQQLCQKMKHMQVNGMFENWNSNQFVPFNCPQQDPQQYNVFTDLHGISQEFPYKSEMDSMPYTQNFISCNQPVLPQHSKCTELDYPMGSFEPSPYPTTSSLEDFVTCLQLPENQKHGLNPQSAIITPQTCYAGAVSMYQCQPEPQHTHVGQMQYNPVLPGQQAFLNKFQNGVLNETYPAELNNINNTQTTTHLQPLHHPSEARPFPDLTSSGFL
Outline: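 A multiplexed format paired cell viability (CellTiter-Fluor fluorescence) with AhR-dependent luciferase output (ONE-Glo luminescence) in the same wells of HepG2 DRE-luc cells after 24 h compound exposure at 37C.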

[3] = qHTS assay to identify small molecule that activate the aryl hydrocarbon receptor (AhR) signaling pathway - cell viability counter screen (AID 743086);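 also: HepG2 liver cells carrying the AhR DRE luciferase reporter; series mostly up to about 70 µM; nearly all actives have a fitted effect of over 45% in size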
Outline: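 HepG2-AhR-luc (HG2L7.5c1) cells, 4000/well, treated 24 h at 37 C with compound; viability measured as CellTiter-Fluor fluorescence after 30 min in the same wells as the luciferase read.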

[4] = target: Peroxisome proliferator-activated receptor gamma (Homo sapiens) (UniProt P37231); assay: qHTS assay to identify small molecule agonists of the peroxisome proliferator-activated receptor gamma (PPARg) signaling pathway (AID 743094; active = well fitted activation curve with a large enough effect in the signal ratio in the repeat runs, not every such curve was filed as active; the % refers to the signal ratio)
Sequence of Peroxisome proliferator-activated receptor gamma (Homo sapiens) (P37231 whole entry, looked up): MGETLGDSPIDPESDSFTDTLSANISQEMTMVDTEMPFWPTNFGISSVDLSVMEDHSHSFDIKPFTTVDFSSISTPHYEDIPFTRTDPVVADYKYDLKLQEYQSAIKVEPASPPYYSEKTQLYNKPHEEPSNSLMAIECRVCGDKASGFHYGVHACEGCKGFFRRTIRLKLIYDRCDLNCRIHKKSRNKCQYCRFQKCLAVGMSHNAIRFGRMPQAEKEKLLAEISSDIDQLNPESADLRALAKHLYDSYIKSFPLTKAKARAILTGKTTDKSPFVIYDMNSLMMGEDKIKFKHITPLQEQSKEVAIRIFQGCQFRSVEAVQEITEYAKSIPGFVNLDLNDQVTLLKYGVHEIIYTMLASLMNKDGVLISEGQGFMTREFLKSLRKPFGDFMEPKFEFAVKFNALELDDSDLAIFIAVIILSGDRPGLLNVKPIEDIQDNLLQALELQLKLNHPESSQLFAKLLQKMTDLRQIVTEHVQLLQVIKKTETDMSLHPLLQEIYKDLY
Outline: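 Stably transfected HEK293H cells (GeneBLAzer PPARg UAS-bla) were incubated with test substances for 17 h at 37C after a 5 h pre-incubation; beta-lactamase activity was then detected by FRET substrate fluorescence.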

[5] = target: Peroxisome proliferator-activated receptor gamma (Homo sapiens) (UniProt P37231); assay: qHTS assay to identify small molecule antagonists of the peroxisome proliferator-activated receptor gamma (PPARg) signaling pathway (AID 743191; calls by dose curve; also: nearly all actives have a fitted effect of over 30% in size; also: potency is read from the fitted curve at half-maximal effect)
Outline: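 GeneBLAzer PPARg UAS-bla HEK293H cells, 5 h post-plating, exposed to compounds 17 h at 37C. LiveBLAzer B/G FRET substrate added for 1 h at room temperature; beta-lactamase reporter read by fluorescence intensity.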

[6] = qHTS assay for small molecule agonists of the antioxidant response element (ARE) signaling pathway - cell viability counter screen (AID 743203; calls by dose curve; also: nearly all actives have a fitted effect of over 55% in size; also: potency is read from the fitted curve at half-maximal effect)
Outline: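 Cells (ARE-bla HepG2, 2,000/well) receive DMSO-dissolved compounds after a 5 hrs rest. Plates incubate 16 hrs at 37C/5% CO2. CellTiter-Glo luminescence is then recorded after 30 min at room temperature.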

[7] = qHTS assay for small molecule activators of the heat shock response signaling pathway - cell viability counter screen (AID 743209); also: nearly all actives have a fitted effect of over 50% in size; also: potency is read from the fitted curve at half-maximal effect
Outline: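 Quantitative HTS format, Tox21 10K library. HeLa cells carrying an HSE-driven beta-lactamase reporter were treated 5 h at 37 C, then assessed for viability by CellTiter-Glo luminescence.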

[8] = target: Bile acid receptor (Homo sapiens) (UniProt Q96RI1); assay: qHTS assay to identify small molecule agonists of the farnesoid-X-receptor (FXR) signaling pathway (AID 743220; active = well fitted activation curve with a large enough effect in the signal ratio in the repeat runs, not every such curve was filed as active; the % refers to the signal ratio)
Sequence of Bile acid receptor (Homo sapiens) (Q96RI1 whole entry, looked up): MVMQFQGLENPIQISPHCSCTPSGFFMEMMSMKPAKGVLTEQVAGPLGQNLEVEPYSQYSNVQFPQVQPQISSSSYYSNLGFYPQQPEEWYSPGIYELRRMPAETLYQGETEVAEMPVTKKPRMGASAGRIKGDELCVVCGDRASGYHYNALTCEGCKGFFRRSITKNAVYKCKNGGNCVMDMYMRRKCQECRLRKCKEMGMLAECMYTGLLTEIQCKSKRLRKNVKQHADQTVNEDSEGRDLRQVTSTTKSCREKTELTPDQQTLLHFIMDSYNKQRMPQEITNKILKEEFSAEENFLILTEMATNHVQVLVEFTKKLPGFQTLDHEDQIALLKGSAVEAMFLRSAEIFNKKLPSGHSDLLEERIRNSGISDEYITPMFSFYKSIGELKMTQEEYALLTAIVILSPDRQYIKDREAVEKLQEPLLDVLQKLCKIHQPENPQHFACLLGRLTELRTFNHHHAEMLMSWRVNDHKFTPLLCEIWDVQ
Outline: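 Beta-lactamase reporter under UAS control in GeneBLAzer FXR HEK 293T cells (5000/well) measured with LiveBLAzer FRET substrate after 2 h at room temperature. Compound exposure lasted 16 h at 37C.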

[9] = target: Vitamin D3 receptor (Homo sapiens) (UniProt P11473); assay: qHTS assay to identify small molecule agonists of the vitamin D receptor (VDR) signaling pathway (AID 743222; calls by dose curve)
Sequence of Vitamin D3 receptor (Homo sapiens) (P11473 whole entry, looked up): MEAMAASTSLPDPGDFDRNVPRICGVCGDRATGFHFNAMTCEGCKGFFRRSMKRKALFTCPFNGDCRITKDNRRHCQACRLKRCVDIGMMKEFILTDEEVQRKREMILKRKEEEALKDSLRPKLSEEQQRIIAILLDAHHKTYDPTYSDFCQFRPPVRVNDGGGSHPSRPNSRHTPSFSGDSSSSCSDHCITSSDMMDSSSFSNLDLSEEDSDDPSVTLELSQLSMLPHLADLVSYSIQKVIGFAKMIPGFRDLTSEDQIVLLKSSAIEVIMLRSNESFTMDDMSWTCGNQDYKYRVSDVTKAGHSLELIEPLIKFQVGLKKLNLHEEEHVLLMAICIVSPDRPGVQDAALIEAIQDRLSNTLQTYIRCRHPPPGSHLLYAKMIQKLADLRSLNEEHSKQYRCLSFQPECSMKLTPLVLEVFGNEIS
Outline: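 Agonist activity measured in VDR-bla reporter cells. Exposure 16 h, 37C, 5% CO2; detection by B/G FRET substrate, 2 h RT.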

[10] = qHTS assay to identify small molecule antagonists of the peroxisome proliferator-activated receptor gamma (PPARg) signaling pathway - cell viability counter screen (AID 743194); also: nearly all actives have a fitted effect of over 55% in size; also: potency is read from the fitted curve at half-maximal effect
Outline: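 Cytotoxicity counter screen in PPARg-bla HEK293H cells, same wells as reporter assay. Compounds plus 50 nM rosiglitazone (final) for 17 h at 37 C, then viability read by CellTiter-Glo luminescence.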

[11] = qHTS assay for small molecule activators of the heat shock response signaling pathway (AID 743210; active = well fitted activation curve with a large enough effect in the signal ratio in the repeat runs, with a control signal flat, not every such curve was filed as active; the % refers to the signal ratio;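 also: HeLa cells with beta-lactamase reporter driven by heat shock elements; series mostly up to about 63 µM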)
Outline: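 Quantitative high-throughput format using an engineered HeLa line in which heat shock response elements drive beta-lactamase; after 5 h with compound, cells received a B/G FRET substrate and fluorescence was read.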

[12] = qHTS assay to identify small molecule agonists of the peroxisome proliferator-activated receptor delta (PPARd) signaling pathway - cell viability counter screen (AID 743211); also: nearly all actives have a fitted effect of over 55% in size; also: potency is read from the fitted curve at half-maximal effect
Outline: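 Tox21 library compounds, delivered in DMSO, were incubated 17 h with PPARd-bla HEK293H cells; cytotoxicity was taken from CellTiter-Glo luminescence read 30 min after reagent addition.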

[13] = target: Peroxisome proliferator-activated receptor delta (Homo sapiens) (UniProt Q03181); assay: qHTS assay to identify small molecule agonists of the peroxisome proliferator-activated receptor delta (PPARd) signaling pathway (AID 743212; calls by dose curve)
Sequence of Peroxisome proliferator-activated receptor delta (Homo sapiens) (Q03181 whole entry, looked up): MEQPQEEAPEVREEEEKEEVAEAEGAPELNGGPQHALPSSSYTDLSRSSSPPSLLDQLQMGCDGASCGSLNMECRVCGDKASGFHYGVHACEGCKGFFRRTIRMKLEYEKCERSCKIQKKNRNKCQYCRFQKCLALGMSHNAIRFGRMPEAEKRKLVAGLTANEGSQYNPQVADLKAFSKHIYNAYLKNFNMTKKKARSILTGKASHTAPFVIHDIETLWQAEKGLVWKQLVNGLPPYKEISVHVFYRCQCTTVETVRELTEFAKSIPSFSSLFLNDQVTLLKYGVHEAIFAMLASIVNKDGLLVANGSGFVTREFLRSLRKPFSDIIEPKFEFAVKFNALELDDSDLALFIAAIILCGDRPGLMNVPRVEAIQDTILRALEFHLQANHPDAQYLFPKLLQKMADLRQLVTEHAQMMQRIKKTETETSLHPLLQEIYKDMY
Outline: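 Quantitative high-throughput agonist screen in a HEK293H beta-lactamase reporter line under UAS control. Compounds in DMSO, at 37 C. Fluorescence read after 2 h with FRET substrate at room temperature.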

[14] = qHTS assay to identify small molecule antagonists of the peroxisome proliferator-activated receptor delta (PPARd) signaling pathway - cell viability counter screen (AID 743213); also: nearly all actives have a fitted effect of over 50% in size; also: potency is read from the fitted curve at half-maximal effect
Outline: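 PPARd-bla HEK293H cells were treated with compounds plus agonist L165041 (300 nM final) for 17 h at 37 C. Viability was then read in the same wells by CellTiter-Glo luminescence after 30 min at room temperature.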

[15] = qHTS assay to identify small molecule agonists of the farnesoid-X-receptor (FXR) signaling pathway - cell viability counter screen (AID 743218); also: nearly all actives have a fitted effect of over 45% in size; also: potency is read from the fitted curve at half-maximal effect
Outline: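 In GeneBLAzer FXR-UAS-bla HEK 293T cells, compounds act for 16 h at 37 C. Cell viability is then scored in the reporter wells by CellTiter-Glo, 30 min at RT, luminescence.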

[16] = qHTS assay to identify small molecule antagonists of the farnesoid-X-receptor (FXR) signaling pathway - cell viability counter screen (AID 743221; active = well fitted cell-killing curve with a large enough effect in the repeat runs, not every such curve was filed as active; also: nearly all actives have a fitted effect of over 50% in size; also: potency is read from the fitted curve at half-maximal effect)
Outline: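 Cytotoxicity is taken from ATP luminescence (CellTiter-Glo, 30 min, room temperature) in FXR-bla HEK 293T cells previously incubated 16 h at 37 C with compound and chenodeoxycholic acid at 50 uM final.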

[17] = target: Vitamin D3 receptor (Homo sapiens) (UniProt P11473); assay: qHTS assay to identify small molecule antagonists of the vitamin D receptor (VDR) signaling pathway (AID 743223; active = well fitted inhibition curve with a large enough effect in the signal ratio in the repeat runs, not every such curve was filed as active; the % refers to the signal ratio)
Outline: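 Quantitative HTS in VDR-bla reporter cells stimulated with 1alpha,25-dihydroxyvitamin D3, 3 nM final. Compound exposure 16 h, 37C, 5% CO2. Read-out: beta-lactamase FRET substrate fluorescence, 2 h RT.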

[18] = target: Peroxisome proliferator-activated receptor delta (Homo sapiens) (UniProt Q03181); assay: qHTS assay to identify small molecule antagonists of the peroxisome proliferator-activated receptor delta (PPARd) signaling pathway (AID 743215; active = well fitted inhibition curve with a large enough effect in the signal ratio in the repeat runs, not every such curve was filed as active; the % refers to the signal ratio;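 also: cells stimulated with agonist L165041 at 300 nM final during compound exposure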; also: potency is read from the fitted curve at half-maximal effect)
Outline: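 Antagonist-mode beta-lactamase reporter screen: HEK293H cells with UAS-bla under PPARd control, stimulated by 300 nM L165041 (final) alongside test compound for 17 h at 37 C, then FRET fluorescence after 2 h substrate incubation.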

[19] = qHTS assay for small molecule agonists of the antioxidant response element (ARE) signaling pathway (AID 743202; active = well fitted activation curve with a large enough effect in the signal ratio in the repeat runs, not every such curve was filed as active; the % refers to the signal ratio; also: potency is read from the fitted curve at half-maximal effect)
Outline: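 Agonist mode reporter screen: HepG2 cells with ARE-controlled beta-lactamase are incubated with test compounds for 16 h at 37 C, and beta-lactamase activity is measured as fluorescence of cleaved B/G FRET substrate.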

[20] = target: Bile acid receptor (Homo sapiens) (UniProt Q96RI1); assay: qHTS assay to identify small molecule antagonists of the farnesoid-X-receptor (FXR) signaling pathway (AID 743217; active = well fitted inhibition curve with a large enough effect in the signal ratio in the repeat runs, not every such curve was filed as active; the % refers to the signal ratio; also: potency is read from the fitted curve at half-maximal effect)
Outline: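 Beta-lactamase reporter under UAS control in HEK 293T cells; compound exposure 16 h at 37 °C in the presence of chenodeoxycholic acid (50 uM final); signal from B/G FRET substrate after 2 h at room temperature.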

| Compound | Potency [1] | Potency [2] | Potency [3] | Potency [4] | Potency [5] | Potency [6] | Potency [7] | Potency [8] | Potency [9] | Potency [10] | Potency [11] | Potency [12] | Potency [13] | Potency [14] | Potency [15] | Potency [16] | Potency [17] | Potency [18] | Potency [19] | Potency [20] |
| --- | --- | --- | --- | --- | --- | --- | --- | --- | --- | --- | --- | --- | --- | --- | --- | --- | --- | --- | --- | --- |
| CCC(Cl)C(Cl)C(Cl)CC(Cl)C(Cl)C(C)Cl (stereo not drawn) | inactive | inactive | inactive | inactive | inactive | inactive | inactive | inactive | inactive | – | – | – | – | – | – | – | – | – | – | – |
| C=C(C)C(=O)OCC[N+](C)(C)C | inactive | inactive | inactive | inactive | 2.18 µM (active) | inactive | inactive | – | – | inactive | inactive | inactive | inactive | inactive | inactive | inactive | inactive | – | – | – |
| CCC(C)(C)C1CCCCC1OC(C)=O (stereo not drawn) | inactive | inactive | inactive | inactive | inactive | inactive | – | – | – | inactive | – | inactive | inactive | 54.9 µM (active) | inactive | – | – | – | – | – |
| CCCCN1CCCC[C@H]1C(=O)Nc1c(C)cccc1C | inactive | inactive | inactive | inactive | – | inactive | inactive | – | inactive | inactive | inactive | – | inactive | – | inactive | – | inactive | inactive | – | – |
| CCCCCCCCCCC=O | inactive | inactive | inactive | inactive | – | inactive | inactive | – | inactive | inactive | inactive | inactive | inactive | inactive | inactive | inactive | – | inactive | inactive | – |
| CN(C/C=C/C#CC(C)(C)C)Cc1cccc2ccccc12 | inactive | inactive | inactive | inactive | inactive | – | inactive | inactive | inactive | inactive | inactive | – | – | inactive | – | – | inactive | – | – | – |
| C1CCCC1 | inactive | inactive | inactive | inactive | inactive | – | inactive | – | inactive | inactive | inactive | inactive | – | inactive | inactive | – | – | – | – | – |
| CCCC(C)c1ccccc1O (stereo not drawn) | inactive | inactive | inactive | inactive | inactive | inactive | inactive | inactive | inactive | inactive | inactive | inactive | inactive | inactive | inactive | inactive | – | inactive | inactive | inactive |
| NC(=O)NS(=O)(=O)c1ccc(N)cc1 | inactive | inactive | inactive | inactive | inactive | inactive | inactive | – | – | inactive | inactive | inactive | – | inactive | inactive | inactive | – | – | inactive | – |
| CC(=O)SC[C@@H](Cc1ccccc1)C(=O)NCC(=O)OCc1ccccc1 | inactive | inactive | inactive | inactive | inactive | – | inactive | – | – | inactive | inactive | – | inactive | inactive | inactive | – | – | inactive | inactive | – |
| CCN(C(=O)N(CC)c1ccccc1)c1ccccc1 | inactive | inactive | inactive | inactive | inactive | inactive | inactive | – | – | inactive | inactive | inactive | – | inactive | inactive | inactive | – | – | – | – |
| Oc1ccc2c(c1)-c1ccccc1C2 | inactive | 15.4 µM (active) | inactive | inactive | – | inactive | inactive | inactive | inactive | inactive | inactive | – | inactive | inactive | inactive | inactive | – | inactive | 4.86 µM (active) | inactive |
| NNc1nc(-c2ccccc2)cs1 | inactive | 9.97 µM (active) | inactive | inactive | 0.504 µM (active) | inactive | inactive | – | – | inactive | – | – | – | – | 2.52 µM (active) | – | – | inactive | – | – |
| OCCCCCCCCCCCCBr | inactive | inactive | inactive | inactive | – | inactive | inactive | inactive | inactive | inactive | – | inactive | inactive | inactive | inactive | inactive | inactive | – | – | – |
| Cc1cc(O)c2ccccc2c1O | inactive | 9.44 µM (active) | inactive | inactive | – | 13.3 µM (active) | 9.44 µM (active) | – | – | 10.6 µM (active) | – | 10.6 µM (active) | – | 10.6 µM (active) | 13.3 µM (active) | 23.7 µM (active) | – | 10.6 µM (active) | – | 16.8 µM (active) |
| CCCCCCC[N+](CC)(CC)CCCCc1ccc(Cl)cc1 | inactive | inactive | inactive | inactive | inactive | inactive | inactive | – | – | inactive | – | – | – | inactive | inactive | inactive | – | – | – | – |
| CCCC/C=C/CCCCO | inactive | inactive | inactive | inactive | – | – | – | – | inactive | inactive | – | – | – | inactive | – | inactive | – | – | inactive | – |
| CCCCCOC(=O)CCCC | inactive | inactive | inactive | inactive | inactive | inactive | inactive | inactive | inactive | inactive | – | inactive | – | inactive | inactive | inactive | – | – | inactive | inactive |

From PubChem BioAssay (Tox21)
